Values joined by “and” are separate entries in the source; they are usually repeats but may differ in a detail not shown here. Identical values can stand only once. For part of these data: Potency and affinity values are given separately. Active and inactive are the calls of the source. Unless noted, how the calls were made is not given here.
What was measured:
[1] = yeast 75Q aggregation reduction – 75Q-TubU reporter (AID 1593); conditions: Yeast 75Q polyglutamine aggregation reporter
[2] = restoration of touch response, mutant HTT neurons – whole organism, C. elegans mechanosensory neurons, N-terminal huntingtin (AID 1599); conditions: C. elegans polyQ-huntingtin mechanosensory neurons, stronger effect = higher value
[3] = blockers of cytochrome c efflux from mitochondria – biochemical, purified mitochondria (AID 1603); conditions: stronger effect = lower value;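 further: mouse liver mitochondria challenged with calcium chloride; signal normalized to the plate average as 100%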
[4] = polyglutamine aggregate formation blockers (AID 1604); conditions: polyglutamine-induced protein aggregation inhibition assay; stronger effect = higher value; tested at 2.5 µM
[5] = glutamate transport activators, MN-1 cells, MN-1 cell line (AID 1612); conditions: MN-1 motor neuron cells, stronger effect = higher value;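 further: tested at 1 µM final; 0% = mean of DMSO vehicle wells on each plate; positive means more glutamate uptake than control and negative means less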
[6] = 75Q-TubH aggregate inhibition, S. cerevisiae, yeast (AID 1616); conditions: S. cerevisiae 75Q-TubH polyglutamine aggregation suppression; stronger effect = higher value
[7] = P. berghei load reduction in hepatocytes – cell-based, HepG2, luciferase luminescence, HepG2 viability, primary screen (AID 624349; in the data active means parasite load remaining mostly below about 12%, no sharp cut-off; inactive means mostly above about 10%;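 further: 100% = mean of DMSO negative control wells on the same plate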); conditions: P. berghei liver stage in HepG2, luciferase luminescence, concentration not given here; parasite load remaining: stronger effect = lower value; viability: measured here: HepG2 viability without parasites
[8] = EMT-state selective cytotoxicity in co-culture – imaging, PC-3E GFP, TEM4-18 mCherry, primary screen (AID 1345086;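 active means compounds killing one labelled cell type while sparing the other, by normalised counts and ratio limits, not self-fluorescent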;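 on all read-outs here: cells exposed to compound for 72 h before imaging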;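 on red/green cell ratio (normalised): normalised mesenchymal count divided by normalised epithelial count so high means epithelial killing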); conditions: PC-3E GFP / TEM4-18 mCherry co-culture, imaging cell counts, at 1 µM; for red/green cell ratio (normalised): actives lie on both sides
[9] = viability loss with induced miR-34 in A549 – imaging, A549 dox-inducible miR-34, nuclei and caspase counts, primary screen (AID 1347080;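 active means compounds whose cell count with miR-34 switched on is under 0.7 times the count with it off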); conditions: A549 miR-34 inducible, Hoechst nuclei count, 48 h
[10] = compounds altering circadian rhythm period length – cell-based, LOPAC library, luminescence reporter (AID 2774); conditions: circadian reporter cells, at 7 µM, actives lie on both sides;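 further: values are relative to mean of DMSO wells on each plate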
[11] = test system: Hepatitis C virus NS3 helicase; test: blockers of NS3h binding to ssDNA – biochemical, fluorescence polarization, LOPAC1280 library, primary screen (AID 687035; in the data active means inhibition above about 37%); conditions: Purified HCV NS3 helicase, Cy5-dT15 ssDNA binding fluorescence polarization; stronger effect = higher value; concentration not given here
[12] = compounds altering Cy5-DNA-NS3h complex signal – biochemical, LOPAC1280, artefact control for HCV NS3 helicase inhibitor project (AID 687037); conditions: Cy5-DNA-NS3h complex fluorescence interference counterscreen
[13] = test system: Aerobactin synthetase IucA (Klebsiella pneumoniae); test: inhibition of K. pneumoniae IucA enzyme – biochemical, Tocris library, absorbance (AID 1345561); conditions: purified IucA enzyme assay, absorbance (OD) read-out; stronger effect = lower value;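 tested at 8 µM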;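 further: 100% = enzyme without compound and 0% = no enzyme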
[14] = test system: Aerobactin synthetase IucA (Klebsiella pneumoniae, hypervirulent); test: biochemical IucA inhibition screen of LOPAC library by absorbance (AID 1346212); conditions: IucA enzyme assay, absorbance (OD) readout; stronger effect = lower value;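 tested at 8 µM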;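 further: 100% = no compound wells and 0% = no enzyme wells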
[15] = blockers of cellular phospholipid synthesis – cell-based, LOPAC library, screen 4, primary screen (AID 1347384); conditions: animal cells, phospholipid biosynthesis inhibition screen; at 10 µM
[16] = galactose survival enhancers in mitochondrial complex I cybrids – cell-based, galactose medium, ATP luminescence, primary screen (AID 1645843;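 active means z-score of at least 1.8 in each of two replicates, scored against plate mean and spread of sample wells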;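 further: positive z means more ATP and so rescue of galactose-driven cybrid death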); conditions: complex I mutant cybrid cells, 72 h, stronger effect = higher value
[17] = compounds altering viability of human ES cells (AID 493140); conditions: human embryonic stem cell survival screen; stronger effect = higher value;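 further: cells exposed to compounds for four days before counting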
[18] = measured here: epithelial PC-3E GFP cell survival
[19] = measured here: mesenchymal TEM4-18 mCherry cell survival
[20] = measured here: relative caspase fold change +Dox/-Dox
[21] = measured here: total cells with miR-34 induction, stronger effect = lower value
[22] = measured here: total cells without miR-34 induction
[23] = stronger effect = lower value, cell number ratio, induced over uninduced

Work on `C[C@]12CCC(=O)C=C1CCC1C2CC[C@@]2(C)C1CC[C@@H]2O` (stereo partly drawn) yielded a score [1] of -1.11, a rescue above control [2] of 4.25 and a cytochrome c release ratio [3] of 1.03. It also gave an inhibition of aggregation [4] of -1.96%, a glutamate uptake change [5] of 18.8% and an aggregation suppression score [6] of -0.43. The parasite load remaining [7] was 68.4% (inactive), the viability [7] was 110% and the red/green cell ratio (normalised) [8] was 1.12 (inactive). The normalised cell number [8, 18] was 0.76, the normalised cell number [8, 19] was 0.85 and the fold change ([9]; stronger effect = lower value) was 0.943 (inactive). For the same molecule, the fold change [9, 20] was 2.07, the cell count [9, 21] was 10700 and the cell count [9, 22] was 11300.
In the case of `CCCCCCCCCCNCCC` (tested in a mixture with another compound), the parasite load remaining [7] is reported as 23% (inactive), the viability [7] is reported as 92.6% and the red/green cell ratio (normalised) ([8]; counts scaled to control wells, 1 = unselective) is reported as 0.92 (inactive). The normalised cell number [8, 18] was 1.01, the normalised cell number [8, 19] was 0.93 and the fold change [9, 23] was 0.945 (inactive). It also gave a fold change [9, 20] of 1.32, a cell count [9, 21] of 11300 and a cell count [9, 22] of 11900.
In the case of `CC(N)Cc1c[nH]c2ccc(O)cc12` (stereo not drawn), the period change [10] is reported as -0.08 h (inactive), the inhibition [11] is reported as -7% (inactive) and the fluorescence ratio (interference) [12] is reported as 0.9 (inactive). The remaining activity [13] was 105% (inactive), the remaining activity [14] was 122% (inactive) and the fold change ([9]; stronger effect = lower value) was 1.02 (inactive) and 0.98 (inactive). For the same molecule, the fold change [9, 20] was 1.63 and 0.84, the cell count [9, 21] was 11100 and 9190 and the cell count [9, 22] was 10900 and 9370. For the same molecule, the outcome [15] was “inactive” and the z-score [16] was 0.365 (inactive) and 0.08 (inactive).
In the case of `NCc1cc(=O)[nH]o1`, the period change [10] is reported as -0.1 h (inactive), the inhibition [11] is reported as -3% (inactive) and the fluorescence ratio (interference) [12] is reported as 1 (inactive). For the same molecule, the remaining activity [13] was 112% (inactive), the remaining activity [14] was 89% (inactive) and the fold change ([9]; stronger effect = lower value) was 0.974 (inactive). For the same molecule, the fold change [9, 23] was 0.899 (inactive), the fold change [9, 20] was 1.71 and 1.62 and the cell count [9, 21] was 10400 and 8970. For the same molecule, the cell count [9, 22] was 10700 and 9980, the outcome [15] was “inactive” and the z-score [16] was 0.465 (inactive) and -0.045 (inactive).
For `CCNC1(c2cccs2)CCCCC1=O` (stereo not drawn), the survival [17] was 13.6 (inactive), the parasite load remaining [7] was 136% (inactive) and the viability [7] was 77%. The red/green cell ratio (normalised) [8] was 0.77 (inactive), the normalised cell number [8, 18] was 1.37 and the normalised cell number [8, 19] was 1.05. The fold change ([9]; stronger effect = lower value) was 0.914 (inactive), the fold change [9, 20] was 0.59 and the cell count [9, 21] was 8750. It also gave a cell count [9, 22] of 9570.
With `COc1cc2c(c(OC)c1OC)-c1ccc(O)c(=O)cc1C(N)CC2` (stereo not drawn) the survival [17] was 6 (inactive), the parasite load remaining [7] was 59.8% (inactive) and the viability [7] was 94.7%. The red/green cell ratio (normalised) [8] was 0.78 (inactive), the normalised cell number [8, 18] was 1.21 and the normalised cell number [8, 19] was 0.95.
With `c1ccc(CCCN2CCN(CCOC(c3ccccc3)c3ccccc3)CC2)cc1` the period change [10] was -0.025 h (inactive), the inhibition [11] was 0% (inactive) and the fluorescence ratio (interference) [12] was 1 (inactive). The remaining activity [13] was 117% (inactive), the remaining activity [14] was 104% (inactive) and the fold change ([9]; stronger effect = lower value) was 1.21 (inactive) and 0.966 (inactive). The fold change [9, 20] was 1.16 and 0.645, the cell count [9, 21] was 3120 and 2750 and the cell count [9, 22] was 2580 and 2850. The outcome [15] was “inactive” and the z-score [16] was -1.04 (inactive) and -1.21 (inactive).
In the case of `CCC1(CC)C(=O)NC(=O)NC1=O`, the red/green cell ratio (normalised) [8] is reported as 0.85 (inactive), the normalised cell number [8, 18] is reported as 0.92 and the normalised cell number [8, 19] is reported as 0.78.
In the case of `C#CCOC(=O)C1=CCCN(C)C1`, the period change [10] is reported as -0.055 h (inactive), the inhibition [11] is reported as -1% (inactive) and the fluorescence ratio (interference) [12] is reported as 1 (inactive). The remaining activity [13] was 105% (inactive), the remaining activity [14] was 121% (inactive) and the fold change ([9]; stronger effect = lower value) was 1.05 (inactive). For the same molecule, the fold change [9, 23] was 0.926 (inactive), the fold change [9, 20] was 1.99 and 0.981 and the cell count [9, 21] was 10200 and 8480. The cell count [9, 22] was 9640 and 9160, the outcome [15] was “inactive” and the z-score [16] was -0.93 (inactive) and -0.57 (inactive).
For `C#C[C@@H]1CC2C3CCC4=C[C@@H](OC(C)=O)CCC4C3CC[C@]2(C)[C@H]1OC(C)=O` (stereo partly drawn), the parasite load remaining [7] was 19.4% (inactive), the viability [7] was 101% and the red/green cell ratio (normalised) [8] was 0.9 (inactive). The normalised cell number [8, 18] was 1.25, the normalised cell number [8, 19] was 1.12 and the fold change ([9]; stronger effect = lower value) was 0.854 (inactive). It also gave a fold change [9, 20] of 3.71, a cell count [9, 21] of 11300 and a cell count [9, 22] of 13200.
For `CCCN(CCC)C1Cc2cc(OC)c(OC)cc2C1`, the period change [10] was -0.045 h (inactive), the inhibition [11] was -2% (inactive) and the fluorescence ratio (interference) [12] was 1 (inactive). For the same molecule, the remaining activity [13] was 120% (inactive), the remaining activity [14] was 106% (inactive) and the fold change ([9]; stronger effect = lower value) was 0.979 (inactive) and 0.907 (inactive). The fold change [9, 20] was 0.924 and 0.563, the cell count [9, 21] was 9280 and 9110 and the cell count [9, 22] was 9480 and 10000. The outcome [15] was “inactive” and the z-score [16] was 0.43 (inactive) and 0.01 (inactive).
For `CC(=O)NCCc1c[nH]c2ccccc12`, the period change [10] was 0.04 h (inactive), the inhibition [11] was -3% (inactive) and the fluorescence ratio (interference) [12] was 0.9 (inactive). The remaining activity [13] was 90.2% (inactive), the remaining activity [14] was 105% (inactive) and the fold change ([9]; stronger effect = lower value) was 1.01 (inactive) and 0.947 (inactive). For the same molecule, the fold change [9, 20] was 0.736 and 0.687, the cell count [9, 21] was 10200 and 9110 and the cell count [9, 22] was 10200 and 9620. For the same molecule, the outcome [15] was “inactive” and the z-score [16] was 0.505 (inactive) and 0.035 (inactive).
For `CCOC(=O)c1ncn2c1[C@@H]1CCCN1C(=O)c1cc(OC)ccc1-2`, the period change [10] was -0.11 h (inactive), the inhibition [11] was 0% (inactive) and the fluorescence ratio (interference) [12] was 1 (inactive). For the same molecule, the remaining activity [13] was 125% (inactive), the remaining activity [14] was 110% (inactive) and the fold change ([9]; stronger effect = lower value) was 1.04 (inactive) and 0.964 (inactive). For the same molecule, the fold change [9, 20] was 0.593 and 0.443, the cell count [9, 21] was 9220 and 8750 and the cell count [9, 22] was 8880 and 9080. For the same molecule, the outcome [15] was “inactive” and the z-score [16] was 0.505 (inactive) and 0.115 (inactive).
With `C/C(O)=C(\C#N)C(=O)Nc1cc(Br)ccc1Br` the period change [10] was 0.265 h (inactive), the survival [17] was 124 (inactive) and the inhibition [11] was 1% (inactive). The fluorescence ratio (interference) [12] was 1 (inactive), the remaining activity [13] was 116% (inactive) and the remaining activity [14] was 112% (inactive). The fold change ([9]; stronger effect = lower value) was 1.11 (inactive) and 0.867 (inactive), the fold change [9, 20] was 0.986 and 2.29 and the cell count [9, 21] was 5190 and 8220. The cell count [9, 22] was 4660 and 9480 and the z-score [16] was 2.97 (active).
With `COC(=O)[C@@H](N)CCCN=C(N)N[N+](=O)[O-]` the period change [10] was -0.07 h (inactive), the inhibition [11] was -2% (inactive) and the fluorescence ratio (interference) [12] was 1 (inactive). For the same molecule, the remaining activity [13] was 81.5% (inactive), the remaining activity [14] was 117% (inactive) and the fold change ([9]; stronger effect = lower value) was 1.06 (inactive) and 1.11 (inactive) and 0.952 (inactive). The fold change [9, 20] was 1.8 and 0.812 and 0.955, the cell count [9, 21] was 11200 and 5930 and 8740 and the cell count [9, 22] was 10600 and 5320 and 9180. For the same molecule, the outcome [15] was “inactive” and the z-score [16] was 0.23 (inactive) and 0.29 (inactive).
